# Screens as filed in PubChem BioAssay.
# Compounds with a hit are over-represented: about 3% of the library has one in this group of screens.
# TRPM1 prom inh – inhibitors of MITF-driven TRPM1 promoter in melanoma cells; SK-MEL-5 TRPM1 promoter luciferase, 24 h; inhibition, % at 12.5 µM; hit rate 0.83% among 330,000;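 active = mean inhibition across replicates of 60% or more, whatever share of single replicates reaches that level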
# Peg3 promoter – reduces Peg3 promoter-driven luciferase expression in HeLa; hit rate 1.7% among 360,000; AID 588405; HeLa PEG-Prom luciferase reporter, luminescence, overnight; inhibition, % at 20 µM;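 active = inhibition of at least 50% at 20 µM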
# EWS-Fli block – inhibitors of EWS/Fli oncoprotein transcriptional activity; hit rate 0.67% among 350,000; inhibition, % at 12.6 µM; A673 NR0B1-luciferase reporter, viability-normalised;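 active = mean inhibition of at least 50% after viability correction, with every replicate also passing that limit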;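 note: firefly luciferase signal divided by Alamar Blue viability fluorescence both relative to DMSO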
# Shn3 inh set2 – inhibitors of Schnurri-3 3'UTR reporter in osteoblasts. Clone20 osteoblast Shn3 3'UTR firefly luciferase, 24 h. inhibition, % at 12.5 µM. hit rate 0.52% among 360,000. AID 588674;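 active = mean inhibition of at least 75% with every replicate also reaching 75%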;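 note: 0% = median of neutral control wells and 100% = pilot-screen positive control compound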
# PAX8 reporter – lowers PAX8-driven luciferase in RMG-I cells; RMG-I TPO-luciferase reporter, SteadyGlo, 24 h; inhibition, % at 12.6 µM; hit rate 1.2% among 360,000; AID 652154;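 active = mean replicate inhibition at least 60% with every replicate also reaching 60%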;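 note: luciferase light reporting Pax8 driven TPO promoter activity; plate controls were median of neutral control wells for no effect and mitoxantrone controls for full effect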
# ABHD5-PLIN5 inh – ABHD5-PLIN5 protein interaction inhibition | Split G. princeps luciferase complementation, luminescence, 4 h | inhibition, % at 4 µM | hit rate 0.78% among 360,000;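 active = inhibition above the mean inhibition across every tested compound plus 3 SD, cut at about 22% in these data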;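 note: 0% = DMSO only wells and the 100% control is not disclosed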
# ABHD5 PLIN5 conf – confirmation of human ABHD5-PLIN5 interaction inhibitors; hit rate 67% among 2,200; AID 651612; shares compounds with ABHD5-PLIN5 inh; biochemical ABHD5-PLIN5 interaction, luminescence; inhibition, % at 4 µM; in the data active = inhibition above about 23%;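 note: 0% = DMSO vehicle wells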
# HNF4 split-luc – HNF4 split-luciferase signal hit, counter-screen; shares compounds with ABHD5-PLIN5 inh; HNF4 dimerization, luminescence, biochemical; inhibition, % at 4 µM; hit rate 77% among 2,200; AID 651674;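 active = mean inhibition across replicate wells exceeding the computed hit threshold, cut at about 13% in these data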;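 note: light from luciferase halves that rejoin when HNF4 fusion proteins dimerize; 0% = DMSO only wells and the 100% control is not given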
# Target sequence (P41235 whole entry, looked up, the tested form may be a part): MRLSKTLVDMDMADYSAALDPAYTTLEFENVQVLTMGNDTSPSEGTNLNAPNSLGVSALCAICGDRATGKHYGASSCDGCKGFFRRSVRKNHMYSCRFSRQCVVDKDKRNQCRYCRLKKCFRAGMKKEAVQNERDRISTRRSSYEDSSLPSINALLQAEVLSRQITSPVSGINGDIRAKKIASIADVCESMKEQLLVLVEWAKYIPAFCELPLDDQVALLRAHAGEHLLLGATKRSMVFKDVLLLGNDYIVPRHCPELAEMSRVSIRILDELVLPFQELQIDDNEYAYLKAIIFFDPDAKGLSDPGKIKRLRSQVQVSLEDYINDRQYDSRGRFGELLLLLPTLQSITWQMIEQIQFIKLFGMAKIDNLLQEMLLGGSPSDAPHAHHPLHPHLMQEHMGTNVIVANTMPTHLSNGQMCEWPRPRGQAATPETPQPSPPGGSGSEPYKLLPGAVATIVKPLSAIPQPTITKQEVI
# Starred values were filed as active, the others as inactive; x = not tested or not shown.
SMILES,TRPM1 prom inh,Peg3 promoter,EWS-Fli block,Shn3 inh set2,PAX8 reporter,ABHD5-PLIN5 inh,ABHD5 PLIN5 conf,HNF4 split-luc
C[C@H](CO)N1C[C@H](C)[C@@H](CN(C)CC2CCCCC2)Oc2ccc(NC(=O)CCC(F)(F)F)cc2C1=O,x,x,10,x,-5,x,x,x
C=CC[C@H](CC(=O)NCCO)C(=O)NC[C@@H](OC(=O)[C@@H](CC=C)Cc1ccc(F)cc1)c1ccccc1,4,1,7,-7,1,5,x,x
Cc1ccc(Cl)cc1-n1c(=O)cc(N2CCN(C(=O)c3ccco3)CC2)[nH]c1=O,4,-2,9,2,x,23*,5,4
COc1ccccc1C(c1c(O)nc(SC)[nH]c1=O)c1c(O)nc(SC)[nH]c1=O,0,9,13,0,-6,24*,49*,42*
CC(=O)Nc1ccc2c(c1)Cc1cc(N3C(=O)C=CC3=O)ccc1-2,78*,98*,20,74,36,35*,45*,104*
CC(=O)OC[C@]12CC[C@H]3[C@@](C)(CC[C@H]4C(C)(C)CCC[C@]34C)[C@@H]1CC(C1=CC(=O)OC1O)O2 (stereo not given in full),x,105*,56*,98*,x,100*,103*,103*
Cc1ccc(S(=O)(=O)/N=C/c2ccco2)cc1,12,11,x,22,x,92*,6,8
C#CC[N+]1(CC#Cc2ccccc2)CCCC1,8,16,x,28,x,-2,x,x
C/C=C/C=C/C(=O)[C@@H]1[C@@H]([C@]2(C)OC(=O)C(C)=C2O)[C@H]2/C(=C(O)/C=C/C=C/C)C(=O)[C@]1(C)C(=O)C2(C)O (stereo not given in full),-3,-1,-3,11,x,35*,44*,25*
O=C(O)c1ccc(N/N=C/C2=C(N3CCOCC3)C(=C\c3ccccc3)/CC2)cc1,-40,-21,-44,-12,-27,25*,17,42*
C[C@@H]1CN([C@@H](C)CO)C(=O)c2cc(-c3cccc(C(=O)N(C)C)c3)cnc2O[C@H]1CN(C)S(=O)(=O)c1cccc(F)c1,x,x,-22,x,x,x,x,x
N#Cc1ccc(C(C(=O)Nc2ccc3c(c2)OCCO3)n2c(=O)c(-c3ccco3)nc3ccccc32)cc1 (stereo not given),x,x,-39,x,-27,31*,32*,8
O=c1[nH]c(C2CCN(S(=O)(=O)c3ccc(F)cc3)CC2)nc2c1nnn2Cc1ccc2c(c1)OCCO2,12,25,8,5,-8,29*,35*,8
CC(C)OC(=O)N(C)C[C@@H]1OCc2cn(nn2)CCCC(=O)N([C@@H](C)CO)C[C@@H]1C,x,x,4,x,x,x,x,x
Cc1cc(C)nc(S/C=C/C(=O)c2ccccc2F)n1,87*,97*,17,44,8,48*,96*,100*
Cc1cccc2sc(N(CCCN(C)C)C(=O)c3ccc(S(=O)(=O)N4CCc5ccccc5C4)cc3)nc12,44,30,x,16,25,8,x,x
CC(C)NC(=O)Nc1ccc2c(c1)C(=O)N([C@H](C)CO)C[C@@H](C)[C@@H](CN(C)CC1CCCCC1)OCCCC[C@@H](C)O2,x,x,x,x,2,x,x,x
O=C1Nc2ccc(Br)cc2/C1=C/C(=O)c1ccccc1,75*,98*,32,65,-13,85*,88*,80*
Cc1cccc(S(=O)(=O)N2CC[C@H]3[C@H](CO)Nc4ccc(-c5ccccc5F)cc4[C@H]32)c1,x,x,11,x,12,x,x,x
CN(C)/N=C/C=C1\CCC/C(=C/c2cccs2)C1=O,-59,-351,-143,-73,-142,30*,25*,29*
COC(=O)C[C@@H]1C[C@H]2c3cc(NC(=O)Nc4ccc(C(F)(F)F)cc4)ccc3O[C@H]2[C@@H](CO)O1,x,x,-35,x,16,x,x,x
C[C@@H]1CCCCO[C@H](CN(C)C(=O)Nc2ccc(C(F)(F)F)cc2)[C@@H](C)CN([C@H](C)CO)C(=O)c2cc(NS(=O)(=O)c3cccs3)ccc2O1,x,x,-14,x,3,x,x,x
Cc1ccc(/C=C/C(=O)c2cc(Br)ccc2OC(=O)c2ccco2)cc1,27,0,x,-15,-22,74*,95*,74*
CN1[C@@H]2c3ccc(-c4ccccc4F)c(=O)n3C[C@@H]2[C@@H](CO)[C@@H]1C(=O)NCC(F)(F)F,x,x,-1,x,x,x,x,x
C=CCOc1cccc(C(=O)/C=C2/C(=O)Nc3ccccc32)c1,52,85*,54*,74,0,65*,80*,90*
SMILES,TRPM1 prom inh,Peg3 promoter,EWS-Fli block,Shn3 inh set2,PAX8 reporter,ABHD5-PLIN5 inh,ABHD5 PLIN5 conf,HNF4 split-luc
COc1cc(/C=C(/C(=O)c2cccs2)c2nc3ccccc3[nH]2)cc(OC)c1O,53,100*,x,-15,x,60*,88*,88*
COc1ccc(-c2ccc(CCC(=O)O)o2)cc1,-21,-92,-12,-63,-53,60*,14,64*
C[C@H](NC(=O)C[C@H]1CC[C@H]2[C@@H](COC[C@H](O)CN2Cc2ccc(C(F)(F)F)cc2)O1)c1ccccc1,x,x,20,x,21,x,x,x
O=C(C=Cc1ccco1)c1cc(Cl)ccc1O,-2,16,0,3,10,27*,53*,34*
COc1cc(/C=C2\COC/C(=C\c3ccc(O)c(OC)c3)C2=O)ccc1O,79*,101*,77*,x,53,54*,90*,84*
Cc1nn(C)cc1NC(=O)CCSc1nc(-c2ccco2)cc(C(F)(F)F)n1,-2,2,x,4,x,88*,6,3
CCN(C[C@@H]1[C@@H](c2ccc(C3=CCCC3)cc2)[C@@H](CO)N1C(C)=O)C(C)=O,x,x,10,x,5,x,x,x
CNC[C@H]1Oc2cc(C#Cc3ccc(F)cc3)ccc2S(=O)(=O)N([C@@H](C)CO)C[C@H]1C,x,x,8,x,-13,x,x,x
COCc1cc(CN2CCCC2)c(O)c2ncccc12,27,20,x,41,x,5,x,x
C[C@H](CO)N1C[C@H](C)[C@@H](CN(C)Cc2ccc(C(=O)Nc3ccccc3N)cc2)Oc2c(NS(=O)(=O)c3ccccc3)cccc2C1=O,x,x,-7,x,6,x,x,x
COc1ccc(NC(=O)Nc2cccc3c2O[C@@H](CN(C)C(=O)Nc2c(C)noc2C)[C@@H](C)CN([C@H](C)CO)C3=O)cc1,x,x,-5,x,-12,x,x,x
Cc1cccc(C(=O)N2CCCCCC2)c1[N+](=O)[O-],0,14,2,10,-5,74*,3,3
